# Assay results taken from PubChem BioAssay AID652054 (National Center for Advancing Translational Sciences (NCATS), 2013).
# Among all 360,000 compounds or so, about 9,100 (2.5%) were called active. Another 4% or so got no clear call; they are omitted. The list comes from a sample in which actives are over-represented; it also holds similar structures and randomly drawn compounds. Values without a mark were called inactive. Cut-off read from the data, not from the text of the source: active = max response below about -50%; inconclusive = no clear call, values can overlap the other calls; inactive = above that.
# Molecular target: D(3) dopamine receptor (Homo sapiens) (UniProt P35462)
# Experiment: qHTS of D3 Dopamine Receptor Antagonist: qHTS
# Settings: D3R cells, DiscoveRx beta-arrestin luminescence, antagonist mode; stronger effect = lower value
# Method in brief: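 Cells plated overnight at 1500 cells/well, then exposed to library compounds with dopamine controls for 90 minutes at 37 degrees C. DiscoveRx reagent added for 30–60 minutes at room temperature; luminescence read, quantitative HTS format.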
# % is set by controls: 0 for no effect and ±100 for the full control effect.
# Chain of D(3) dopamine receptor (Homo sapiens) (P35462 whole entry, looked up): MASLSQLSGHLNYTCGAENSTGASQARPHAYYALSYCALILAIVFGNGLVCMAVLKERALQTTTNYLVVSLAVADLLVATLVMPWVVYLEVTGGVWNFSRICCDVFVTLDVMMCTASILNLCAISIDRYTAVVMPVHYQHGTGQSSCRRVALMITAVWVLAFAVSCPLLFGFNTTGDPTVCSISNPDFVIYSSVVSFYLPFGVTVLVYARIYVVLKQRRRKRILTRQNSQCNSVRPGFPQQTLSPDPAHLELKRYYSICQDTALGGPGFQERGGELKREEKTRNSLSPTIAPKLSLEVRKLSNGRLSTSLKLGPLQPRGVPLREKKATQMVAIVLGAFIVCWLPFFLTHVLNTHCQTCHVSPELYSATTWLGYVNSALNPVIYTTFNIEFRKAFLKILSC
row,Compound,"max response, negative = inhibition"
1,CN1OC[C@@H]2CN(C(=O)c3ccc(-c4ccccc4)cc3)[C@H](c3ccc(-c4cccc(F)c4)cc3)C[C@@H]21,-51.6% (active)
2,CCOC(=O)[C@]12CCC=C1N(Cc1ccccc1)C(=O)[C@H](CC(=O)N1CCCC1)C2,-17.7%
3,CCOC1=C2CN(S(=O)(=O)c3ccc(C)cc3)[C@H](c3cccs3)C[C@H]2[C@H]2C(=O)N(c3ccccc3)C(=O)[C@H]2C1,-26.5%
4,O=C(Nc1ccc(F)cc1)C(CCc1ccccc1)N1CCN(CC(=O)N2CCCC2)CC1 (stereo unspecified),-21.4%
5,COc1ccc(C(CNC(=O)c2ccc(S(=O)(=O)Nc3ccccc3C)cc2)N2CCOCC2)cc1 (stereo unspecified),-0.45%
6,CCc1nc2ccc(C(=O)Nc3ccc(OC)c(OC)c3)cn2c1N(C)C(=O)c1cccc(OC)c1,-28%
7,O=C(NCCc1c[nH]c2ccccc12)C1CCN(Cc2ccc(Br)cc2)CC1,-82.8% (active)
8,Cn1c(C(=O)NCCCN2CCCCC2)cc2sccc21,-17.4%
9,COc1ccc(NC(=O)C2Cc3c(-c4ccc5c(c4)OCO5)ccnc3O2)cn1 (stereo unspecified),-19.8%
10,COc1ccc(C2CC(c3cccc(OC)c3)=NN2c2ccc(S(N)(=O)=O)cc2)cc1 (stereo unspecified),17.8%
11,O=Cc1cn(CCOc2ccc(F)cc2)c2ccccc12,25%
12,CCOC(=O)C(NC(C)=O)C(=O)Nc1ccc(OC)cc1 (stereo unspecified),-11.9%
13,CN(CC#CCC(c1ccccc1)c1ccccc1)C(C)(C)C,-61.6% (active)
14,CCC(CC)C(C(=O)NC1CCCC1)N1CCN(c2cc(C)nc3ccccc23)CC1 (stereo unspecified),14.1%
15,Cc1ccc(C(=O)NCC(=O)NC2CC2)cc1,-5.92%
16,O=C(COc1ccc(Cl)cc1)NCCC1=CCCCC1,-11.2%
17,Cn1c(-c2ccc(F)cc2)cnc1SCC(=O)NCc1ccco1,-51.9% (active)
18,CC(=O)N/C(=C\c1ccc(F)cc1)C(=O)NC(Cc1ccccc1)C(=O)O (stereo unspecified),3.22%
19,CC(=O)N1C[C@@H](CO)[C@@H](N(C)C(=O)c2ccco2)C[C@H]1c1ccccc1,0%
20,Cc1ccc(S(=O)(=O)N2C[C@@H](C)[C@]3(C2)[C@H](O)[C@H](OC(=O)NCc2ccccc2)C[C@H]2C(=O)N(c4ccccc4)C(=O)[C@H]23)cc1,18.6%
21,O=C1c2ccccc2C(=O)C1C(=O)C1CC1,4.87%
